TIM10 inh = growth inhibitors of isogenic TIM10 control yeast, primary screen, counter-screen for tim10-1 yeast inhibitor project, luminescence, uHTS; inhibition, % at 10 µM; S. cerevisiae TIM10 strain growth, BacTiter-Glo luminescence, 24 h; actives 1.4% (n = 330,000); AID 463195, 2010;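 active means inhibition of 40% or more at the single tested concentration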;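 further: wild-type TIM10 isogenic control strain grown at permissive 25 °C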
PfHsp90 set2 = growth inhibition of PfHsp90-expressing yeast, primary screen, antimalarial PfHsp90 inhibitor project, S. cerevisiae, BacTiter-Glo luminescence, single point, set 2. BacTiter-Glo ATP, 48 h; yeast lacking PDR1 and PDR3 efflux regulators. inhibition, % at 9.4 µM. actives 0.32% (n = 310,000);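 active means every replicate shows inhibition above about 80%, whatever the replicate mean, limit read from the data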;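 further: 0% = DMSO neutral controls and 100% = 20 µM radicicol positive controls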
tim10-1 inh = growth inhibitors of tim10-1 mutant yeast, primary screen, luminescence, uHTS; inhibition, % at 20 µM; actives 2.2% (n = 330,000); AID 463190, 2010; S. cerevisiae tim10-1 ts strain growth, BacTiter-Glo, 24 h;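 active means inhibition of at least 40%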;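 further: mutant grown at 25 °C; 0% = DMSO wells with yeast and 100% = wells holding no yeast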
tim23-1 inh = growth inhibitors of tim23-1 mutant yeast, primary screen, luminescence, uHTS; inhibition, % at 20 µM; actives 1.3% (n = 330,000); AID 463212, 2010; S. cerevisiae tim23-1 growth, BacTiter-Glo luminescence, 24 h;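 active means growth inhibition of the mutant yeast at or above 50%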;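 further: temperature-sensitive mutant grown at 25 °C; plate controls were DMSO-treated mutant yeast for no effect and medium wells lacking yeast for full effect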
SKKanGAS inh = S. pyogenes SKKanGAS growth inhibitors in kanamycin, primary screen, streptokinase expression inhibitor project, SKKanGAS strain, BacTiter-Glo luminescence; 6 h; inhibition, % at 7.5 µM; actives 1.3% (n = 300,000); AID 1662, 2009;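 active means mean replicate score, as percent of positive control median, at least 50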;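 further: strain carries kanamycin resistance gene driven by streptokinase promoter and grows in 40 µg/ml kanamycin; loss of luminescence reflects streptokinase promoter inhibition or plain growth inhibition; 0% = median of DMSO wells and 100% = positive control at its reference dose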
tim10-1 confirm = growth inhibitors of tim10-1 mutant yeast, confirmation, single concentration, luminescence, S. cerevisiae. shares compounds with tim10-1 inh. S. cerevisiae tim10-1 ts strain growth, BacTiter-Glo, 24 h. inhibition, % at 20 µM. actives 56% (n = 7,400);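 active means inhibition of yeast growth at or above a set limit in either of two repeat tests at 20 µM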;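 further: tim10-1 mutant grown at permissive 25 °C to find synthetic lethal compounds; 0% = DMSO yeast wells and 100% = medium wells without yeast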
* hit, by the source's call; . = not tested or not shown. In the library only some 4.4% were active in any assay of this set; here they are far more common.

SMILES | TIM10 inh | PfHsp90 set2 | tim10-1 inh | tim23-1 inh | SKKanGAS inh | tim10-1 confirm
O=S(=O)(c1ccc2c(c1)OCCO2)N1CCC(n2nnc3cc(F)ccc32)CC1 | 34.8 | . | 42.0* | 34.3 | -0.5 | 30.4
O=C1CC(SCc2nc3ccccc3[nH]2)C(=O)N1c1ccc(F)c(Cl)c1 (stereo not drawn) | 35.4 | 15.0 | 54.1* | 21.2 | 19.2 | 42.5*
CCO[C@H]1OC(C(N)=O)=C[C@@H](C2CCCCC2)[C@@H]1CCCO | 2.5 | 9.4 | -17.3 | 10.3 | 2.2 | .
N/C(=N\N=C/c1ccc(F)cc1)N/N=C\c1ccc(F)cc1 | 30.5 | 5.3 | 44.0* | 48.9 | -15.3 | -71.8
Cc1c(CCO)c(=O)[nH]n1S(=O)(=O)c1ccc(F)cc1 | -2.6 | -4.6 | -2.7 | -4.9 | -1.8 | .
CC1CCCC2(C1)NC(=S)N(c1ccccc1)N2 (stereo not drawn) | -2.6 | 10.9 | 55.1* | -3.3 | -0.1 | -33.5
COc1ccccc1-c1cc(C(=O)NCc2ccccc2)no1 | 27.4 | 16.9 | 43.6* | 41.0 | -21.6 | 25.6
COc1ccc(C(=O)Nc2ccc(Cl)cc2C(=O)NCc2ccco2)cc1OC | 16.4 | -19.5 | 42.7* | 29.9 | 16.1 | 15.2
CC(C)N1CCc2c(sc(NC(=O)c3ccc4ccccc4c3)c2C(N)=O)C1 | 18.7 | 6.9 | 13.4 | 39.6 | 6.3 | .
Cc1nn2c3ccccc3nc2c2ccccc12 | 18.1 | -65.9 | 50.9* | 31.3 | 4.5 | 42.5*
Cc1n[nH]c(C)c1CCc1nc2c3ccccc3nc(SCC(=O)Nc3ccccc3F)n2n1 | 9.6 | -26.4 | 18.3 | 8.8 | 5.2 | .
Cc1csc(NC(=O)c2ccc(C)c(S(=O)(=O)N3CCOCC3)c2)n1 | 18.7 | . | 41.2* | 12.1 | 0.6 | 14.9
CC(C)CCN(C(=O)Nc1ccccc1)C(C)c1cccs1 (stereo not drawn) | 23.2 | . | 43.1* | 34.5 | . | 31.0*
CCOCCCNC(=S)N1CCN(c2nc(-c3ccccc3)cs2)CC1 | 8.4 | -4.5 | 19.1 | 33.8 | -3.5 | .
COc1ccc(N2C(=O)CC(N3CCCCC3)C2=O)cc1 (stereo not drawn) | -3.6 | -32.7 | 10.5 | 25.4 | -16.4 | .
O=C(Cc1cccc(NC(=O)C2CCCN(C(=O)C3CCCC3)C2)c1)Nc1ccc(C(=O)N2CCCCC2)cc1 (stereo not drawn) | . | 2.1 | . | . | . | .
O=C(O)CCS(=O)(=O)c1cc(Br)cc2c1N(C(=O)C1CC1)CC2 | 12.6 | 17.2 | 6.2 | 12.3 | 11.3 | .
C/C(=N/NC(=O)c1ccc(Br)o1)c1cccc(NC(=O)c2ccc(C)o2)c1 | 15.8 | 11.3 | 44.2* | 36.9 | -0.2 | 17.7
Cc1ccc(C(=O)Nc2sc3c(c2C(=O)O)CCCCC3)o1 | 23.4 | 10.1 | 41.5* | 46.3 | 20.3 | 35.2*
COc1ccc(-c2nc(-c3ccccn3)no2)cc1 | 35.7 | 85.9* | 48.9* | 46.1 | . | 55.7*
O=C(Nc1ccc(CN2CCOCC2)cc1)c1ccc(Br)o1 | 7.7 | -0.2 | -5.6 | 18.8 | 0.3 | .
O=C1ON=C(c2ccccc2)/C1=C\c1ccco1 | 27.3 | -3.7 | 26.1 | 28.7 | -0.7 | .
CN1CCN(C(=O)c2cccc(S(=O)(=O)N3CCCC3)c2)CC1 | 11.2 | -5.2 | -14.3 | 4.0 | . | .
O=S(=O)(Nc1cccc2cccnc12)c1ccc(S(=O)(=O)N2CCCC2)cc1 | 39.5 | -59.0 | 50.2* | 42.7 | -19.9 | 39.2*
COc1ccc(NS(=O)(=O)c2ccc3oc4ccccc4c3c2)cn1 | 24.3 | -23.2 | 44.3* | 46.1 | -5.1 | 35.7*
SMILES | TIM10 inh | PfHsp90 set2 | tim10-1 inh | tim23-1 inh | SKKanGAS inh | tim10-1 confirm
O=C(Nc1cccc2cccnc12)c1ccccc1Cl | 12.7 | . | 8.9 | 12.8 | -8.9 | .
CCc1ccc(NC2=NCC(=O)N2c2ccc3c(c2)OCCO3)cc1 | -6.8 | 15.0 | 41.6* | 19.0 | -1.4 | 15.6
S=c1[nH]nc(-c2ccccc2)n1/N=C/c1ccc(-c2ccccc2Cl)o1 | 25.1 | -31.5 | 44.7* | 30.9 | 5.1 | 22.1
CCOc1ccc(OCc2ccc(C(=O)N3CCCC(C)C3)cc2)cc1 (stereo not drawn) | 6.7 | -9.5 | 41.1* | 33.4 | -6.6 | 17.1
CCOc1ccc(NC(=O)CN(C)C(=O)c2ccc(C)o2)cc1OCC | -13.1 | -25.2 | 17.8 | 7.2 | -5.6 | .
O=C(Cc1ccccc1)Nc1cc([N+](=O)[O-])ccc1N1CCOCC1 | -12.7 | -11.4 | 2.8 | 5.2 | -2.9 | .
O=C(Nc1cccc(F)c1)c1c(O)c2ccccc2[nH]c1=O | -24.6 | -2.1 | -30.1 | -1.7 | 2.0 | .
Cc1cc(-c2ccccc2)nc(N/N=C/c2ccccc2)n1 | 36.6 | -21.5 | 40.5* | 37.0 | -3.7 | 18.0
O=C(c1cccc2ccccc12)C1CCCN(C(=O)c2ccc(N3CCOCC3)cc2)C1 (stereo not drawn) | -14.9 | 5.1 | 0.7 | 14.4 | -4.7 | .
COCCCNC(=O)/C(C#N)=C/c1ccc(F)cc1 | 13.0 | -11.8 | 42.2* | 47.7 | -9.6 | 27.4
CCNC(=O)COc1ccc(/C=C2\COc3ccccc3C2=O)cc1OC | 35.8 | 5.9 | 46.0* | 39.3 | -9.9 | 29.0
CCOc1ccccc1NC(=O)/C=C/C(N)=O | 33.1 | -11.8 | 40.4* | 22.0 | 6.4 | 33.5*
O=C(CCN1C(=O)C2C3CC(C(Br)C3Br)C2C1=O)OCC(=O)c1cccc([N+](=O)[O-])c1 (stereo not drawn) | -6.3 | 16.4 | 3.6 | 8.9 | 1.8 | .
CC1CCCC(C)N1C(=O)COC(=O)c1cncc(Br)c1 (stereo not drawn) | -3.7 | . | -13.9 | 4.3 | . | .
COc1ccc(S(=O)(=O)N2CCCOC2CNC(=O)C(=O)NCc2ccccc2F)cc1C (stereo not drawn) | 2.1 | -1.4 | -2.6 | -1.0 | 13.2 | .
CCOC(=O)NC1(NC2CCCCC2)Oc2ccccc2O1 | 36.5 | -3.3 | 40.1* | 46.0 | -6.8 | 28.1
CN(C(=O)CN(C)S(=O)(=O)c1ccc(F)cc1)c1c(N)n(Cc2ccccc2)c(=O)[nH]c1=O | 1.5 | . | -7.1 | 3.2 | -9.3 | .
CCCCN1CC(=O)N2[C@H]3c4ccccc4OC[C@@H]3[C@H](c3ccccc3)[C@]2(C)C1=O | 5.1 | 18.3 | 21.9 | 33.1 | . | .
COc1ccc(OCC(=O)N2N=C(C(F)F)CC2(O)C(F)F)cc1 (stereo not drawn) | 1.8 | 15.6 | 52.8* | 21.2 | 12.2 | 42.5*
CC1CC(C)CN(C(=O)c2ccc(NS(=O)(=O)c3ccc4[nH]c(=O)[nH]c4c3)cc2)C1 (stereo not drawn) | 1.3 | 15.0 | -23.4 | -10.6 | -7.5 | .
FC(F)(F)c1cnc(Nc2ccc(N3CCOCC3)cc2)c(Cl)c1 | 14.9 | -114.7 | 44.4* | 19.4 | -16.9 | 20.9
O=C(c1csc2c1CCCC2)N1CCN(c2ccc(F)cc2)CC1 | 9.4 | . | 43.2* | 36.6 | 9.8 | 30.8
O=C(CSc1nnc2ccc(-c3ccccn3)nn12)Nc1ccccc1F | 6.4 | . | -1.8 | 17.2 | -5.5 | .
O=[N+]([O-])c1cc(C(F)(F)F)ccc1Sc1nccn1Cc1ccccc1 | 17.1 | -8.9 | 22.1 | 10.8 | 1.7 | .
